Screening data: PubChem BioAssay, National Center for Advancing Translational Sciences (NCATS)
HCV inhibitor = inhibitors of hepatitis C virus infection | Huh7.5.1 HCVcc-Cre infection, luciferase reporter, 44 h | Potency, µM (highest dose often 41.8 µM), actives largely listed as inhibitors | 340,000 tested, 3.4% active
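Infectious HCV cell culture screen: compound-treated cells (1,000/well, pre-plated 4 h) are infected with HCVcc-Cre at roughly 0.5 moi and grown 44 h. Infection is quantified by luciferase signal after 15 min substrate incubation at room temperature.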
Vaccinia mCherry = inhibitors of vaccinia virus infection (mCherry reporter signal); Vaccinia virus mCherry reporter infection, fluorescence; 310,000 tested, 0.63% active; Potency, µM (series often up to 36.5 µM), actives largely listed as inhibitors; calls by dose curve; tested in A549 cells; further: nearly all actives have a fitted effect of over 35% in size
HCMV antiviral = human cytomegalovirus inhibition. HFF cells, HCMV-luciferase reporter, 72 h; stronger effect = lower value. activity change, negative = inhibition, % at 57.5 µM. 410,000 tested, 4.5% active; in the data active means activity change below about -60%; inconclusive means no clear call, values can overlap the other calls; inactive means above about -39%
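After 16 h attachment at 37C, HFF cells received test compound and HCMV-luciferase (1 PFU/cell); reporter luminescence read 72 h later, data normalized against buffer-only and known inhibitor Salinomycin.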
FMDV antiviral = foot and mouth disease virus antiviral activity; FMDV antiviral cell-based qHTS; Potency, µM (series often up to 57.9 µM), usual class: inhibitors; 410,000 tested, 1.2% active; AID 1159524; calls by dose curve; tested in HEK293T cells; further: read-out not given here; nearly all actives have a fitted effect of over 45% in size
Giardia FBPA inh = inhibitors of Giardia lamblia fructose-1,6-bisphosphate aldolase. A8B2U2. purified Giardia FBPA. Potency, µM (series often up to 59.6 µM), usual class: inhibitors. 290,000 tested, 0.71% active; further: nearly all actives have a fitted effect of over 55% in size
Target sequence (A8B2U2 whole entry, looked up): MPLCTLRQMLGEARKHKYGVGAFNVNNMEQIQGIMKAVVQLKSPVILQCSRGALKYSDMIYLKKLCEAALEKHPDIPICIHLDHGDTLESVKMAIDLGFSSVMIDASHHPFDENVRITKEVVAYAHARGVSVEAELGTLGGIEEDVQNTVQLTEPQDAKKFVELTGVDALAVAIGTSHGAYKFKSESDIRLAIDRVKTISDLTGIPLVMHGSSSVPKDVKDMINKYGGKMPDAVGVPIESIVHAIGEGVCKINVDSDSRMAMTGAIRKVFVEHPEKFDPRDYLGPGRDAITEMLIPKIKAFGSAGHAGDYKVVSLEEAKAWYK
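40 nM FBPA preincubated 10 min at RT with compound (up to 57.5 uM final), then substrate plus GAPDH/TPI/NAD/arsenate coupling and diaphorase/resazurin added. Fluorescence read after 20 min at RT, 525/598 nm.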
Vaccinia Venus = vaccinia inhibition (Venus reporter) | Vaccinia virus Venus reporter expression, fluorescence | Potency, µM (titrated, usually from 36.5 µM), actives largely listed as inhibitors | 330,000 tested, 0.46% active; calls by dose curve; tested in A549 cells; further: nearly all actives have a fitted effect of over 30% in size
Hits are given with their value; [ ] = dose if it differs, or a comment. The list is not random: actives were taken first. Their share in the collection is about 7.5%. Unless noted, the call rests on the fitted dose curve; in most records, active means well fitted curve in the direction sought with a large enough effect; inconclusive means small, poorly fitted or top-dose-only effect, or another doubt; inactive means no such curve, though single readings can be large; an effect the other way counts as inactive or inconclusive.

For O=C(N/N=C/c1c(O)ccc2ccccc12)c1ccc(Br)o1 the results were HCV inhibitor 3.55µM, Vaccinia mCherry 2.82µM, HCMV antiviral -98.7, FMDV antiviral inactive, Giardia FBPA inh inactive and Vaccinia Venus inconclusive.
For COc1cc(/C=C2\C(=O)ON=C2c2ccccc2)cc(OC)c1OC the results were HCV inhibitor inactive, HCMV antiviral inactive, FMDV antiviral 25µM, Giardia FBPA inh inactive and Vaccinia Venus inactive.
For CCN(CC)CCC#CC(O)(c1ccccc1)c1ccccc1 the results were HCV inhibitor inactive, Vaccinia mCherry inactive, HCMV antiviral inactive, FMDV antiviral inactive, Giardia FBPA inh inactive and Vaccinia Venus inactive.
For O=C(N/N=C/c1ccc(OC(=O)c2ccccc2)cc1)c1ccc(CN2CCOCC2)cc1 the results were HCV inhibitor inactive, Vaccinia mCherry inactive, HCMV antiviral inactive, FMDV antiviral inconclusive, Giardia FBPA inh inactive and Vaccinia Venus inactive.
For CCCN(CC(=O)Nc1ccccc1OC)C(=O)CN1C(=O)NC(C)(C)C1=O the results were Vaccinia mCherry inactive, HCMV antiviral inactive, FMDV antiviral inactive and Vaccinia Venus inactive.
O=C(Nc1ccc(C(F)(F)F)cc1)c1cc(S(=O)(=O)NC2CCCCCC2)ccc1F was read as Vaccinia mCherry inconclusive, HCMV antiviral -78, FMDV antiviral inactive and Vaccinia Venus inconclusive.
Screening Cc1cccc(C)c1OCC(=O)OC/C(O)=C(\C#N)c1nc2ccccc2[nH]1 returned HCV inhibitor inactive, Vaccinia mCherry inactive, HCMV antiviral inconclusive, FMDV antiviral inactive, Giardia FBPA inh inactive and Vaccinia Venus inactive.
For CSCCC(NC(=O)c1ccccc1Br)C(=O)NC(C)CCc1ccccc1 (stereo not given) the results were Vaccinia mCherry inactive, HCMV antiviral inactive, FMDV antiviral inactive, Giardia FBPA inh inactive and Vaccinia Venus inactive.
For O=C(CCN1C(=O)/C(=C\c2ccccc2)SC1=S)NNC(=O)c1ccncc1 the results were HCV inhibitor inactive, HCMV antiviral inactive, FMDV antiviral inactive and Giardia FBPA inh inactive.
Screening Fc1ccc(Nc2nc(N3CCOCC3)c3ccccc3n2)cc1 returned HCV inhibitor inactive, HCMV antiviral inactive, FMDV antiviral inconclusive, Giardia FBPA inh inactive and Vaccinia Venus inactive.
`Fc1ccc(COc2cccc(CNCc3ccncc3)c2)cc1` gave HCV inhibitor inconclusive, Vaccinia mCherry inactive, HCMV antiviral -71.1, FMDV antiviral inactive, Giardia FBPA inh inactive and Vaccinia Venus inactive.
For Cc1cccc(OCC(=O)N(Cc2ccc(C(C)(C)C)cc2)Cc2ccco2)c1 the results were Vaccinia mCherry inactive, HCMV antiviral -82, FMDV antiviral inactive and Vaccinia Venus inactive.
For CCOC(=O)c1c(-c2ccccc2)csc1NC(=O)CSc1nc(C)cc(C)n1 the results were HCV inhibitor inconclusive, Vaccinia mCherry inactive, HCMV antiviral -81.9, FMDV antiviral inconclusive, Giardia FBPA inh inactive and Vaccinia Venus inactive.
For CCOC(=O)c1ccc(NC(=O)c2nc[nH]c2C(=O)N2CCc3ccccc3C2)cc1 the results were HCV inhibitor inactive, Vaccinia mCherry inactive, HCMV antiviral inactive, FMDV antiviral inactive, Giardia FBPA inh inactive and Vaccinia Venus inactive.
For CCC(=O)N1CCC1(C)C(=O)Nc1ccc(OC(F)F)cc1 (stereo not given) the results were Vaccinia mCherry inactive, HCMV antiviral -63.3, FMDV antiviral inactive and Vaccinia Venus inactive.
For Cc1ccc(C(=O)O/N=C(\N)c2ccccn2)c(C)c1 the results were HCV inhibitor inconclusive, Vaccinia mCherry inactive, HCMV antiviral -69, FMDV antiviral 0.89µM and Vaccinia Venus inactive.
`NC1(c2ccc(-c3nc4ccn5c(=O)[nH]nc5c4cc3-c3ccccc3)cc2)CCC1` gave Vaccinia mCherry 7.9µM and Vaccinia Venus 10µM.
Screening CC(C)(C)Nc1oc(-c2ccccc2)nc1-c1ccccc1 returned Giardia FBPA inh inactive.
Screening CCOc1ccc(C(=O)N(CC(=O)Nc2cccc(C)c2C)CC2CCCO2)cc1OC (stereo not given) returned HCV inhibitor inactive, Vaccinia mCherry inactive, HCMV antiviral active, FMDV antiviral inactive and Vaccinia Venus inactive.
`CC(=O)C1=C(O)C(=O)N(c2ccc(C)cc2)C1c1ccc([N+](=O)[O-])cc1` (stereo not given) gave HCV inhibitor inactive, HCMV antiviral inactive, FMDV antiviral inactive and Giardia FBPA inh inactive.
For COc1cc(C2NC(=O)c3ccccc3O2)cc(OC)c1OC (stereo not given) the results were HCV inhibitor inactive, HCMV antiviral inactive, FMDV antiviral inactive and Giardia FBPA inh inactive.
`O=C(O)CCCCCN1C(=O)/C(=C\c2ccncc2)SC1=S` gave HCV inhibitor inactive, Vaccinia mCherry inconclusive, HCMV antiviral -99, FMDV antiviral inactive, Giardia FBPA inh inactive and Vaccinia Venus inactive.
For O=C(NC(Cc1cn(Cc2ccccc2)cn1)C(=O)O)OCC1c2ccccc2-c2ccccc21 (stereo not given) the results were Vaccinia mCherry inactive, FMDV antiviral inactive and Vaccinia Venus inactive.
For Cc1ccc(OCC(=O)N(C)CC(=O)Nc2ccccc2Cl)c([N+](=O)[O-])n1 the results were HCV inhibitor inactive, Vaccinia mCherry inactive, HCMV antiviral -83.7, FMDV antiviral inactive and Vaccinia Venus inactive.
For CCCNC(=O)c1ccc2c(c1)N=C(C)c1c(C)ccc(C)c1S2 the results were Vaccinia mCherry inconclusive, HCMV antiviral -102, FMDV antiviral inactive and Vaccinia Venus inactive.
For CN(C(=O)COC(=O)c1ccc(=O)n(Cc2ccccc2)n1)c1ccccc1 the results were HCV inhibitor inactive, HCMV antiviral inactive, FMDV antiviral inactive and Giardia FBPA inh inactive.
For O=Cc1cn(Cc2c(F)cccc2Cl)c2ccccc12 the results were HCV inhibitor inactive, HCMV antiviral inactive, FMDV antiviral inconclusive and Giardia FBPA inh inactive.
For O=C1NC[C@H](Cc2ccccc2)N(CC2CCN(CCCC3CCCC3)CC2)C1=O the results were HCV inhibitor inactive, Vaccinia mCherry inactive, HCMV antiviral inactive, FMDV antiviral inactive and Vaccinia Venus inactive.
`Cc1ccc(OCCNC(=O)C2CC(=O)N(Cc3ccccc3)C2)cc1` (stereo not given) gave HCV inhibitor inactive, Vaccinia mCherry inactive, HCMV antiviral inactive, FMDV antiviral inactive and Vaccinia Venus inactive.
CC/C=C1/N=C2C(=O)N(C)C(=O)N=C2N(C)N1 was read as Vaccinia mCherry 1.78µM and Vaccinia Venus 2.24µM.
C=CC(=O)Nc1ccc(CN2C(=O)N(c3c(Cl)c(OC)cc(OC)c3Cl)Cc3cnc(NCCCCN(CC)CC)nc32)cc1 was read as HCV inhibitor inconclusive, Vaccinia mCherry inconclusive, FMDV antiviral inconclusive and Vaccinia Venus 3.2µM.
`O=C(NC(=S)NC1CCCCC1)c1ccccc1` gave HCV inhibitor inactive, Vaccinia mCherry inactive, HCMV antiviral -98, FMDV antiviral inactive and Vaccinia Venus inactive.
Screening CC(NC(=O)CCl)c1ccccc1Br (stereo not given) returned HCV inhibitor inactive, Vaccinia mCherry inactive, HCMV antiviral inconclusive, FMDV antiviral inconclusive, Giardia FBPA inh inactive and Vaccinia Venus inactive.
